Only some compounds are listed: those with a hit (about 0.92% of all), similar ones and a draw of the others.
WRN helicase inh – blocks human WRN helicase; 360,000 compounds, 0.46% hits; WRN helicase unwinding, fluorescent forked duplex, kinetic; Q14191; Potency, µM (titrated, usually from 114 µM), inactives show top-dose activity change, negative = inhibition, usual class: inhibitors; also: nearly all actives have a fitted effect of over 55% in size
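Kinetic red-fluorescence monitoring (525/598 nm) tracks WRN helicase activity after 100 nM fluorophore-quencher forked duplex and 2 mM ATP are added to 20 nM enzyme pretreated 15 min at room temperature with compound.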
RECQ1 helicase – RECQ1 (human) helicase inhibition | P46063 | 240,000 compounds, 0.54% hits | AID 2549 | RECQ1 DNA unwinding, red fluorescence kinetic read | Potency, µM (top dose mostly 57.3 µM), for inactives: at the highest dose activity, negative = inhibition, most hits filed as inhibitors;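 also: plate controls were vehicle for no effect and no enzyme for full effect; nearly all actives have a fitted effect of over 30% in size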
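RECQ1T1 50 nM; forked duplex (20 bp + 30-nt ss tails) 200 nM, ATP 2 mM final; pH 8.0, 2 mM MgCl2, 2.5 ug/ml poly(dI-dC); 15 min compound preincubation; discontinuous kinetic read over 2 h at RT.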
APE1 inh – inhibitors of human APE1 endonuclease. AID 2517. P27695. recombinant APE1, TAMRA/BHQ-2 abasic DNA cleavage fluorescence. Potency, µM (top dose mostly 65.8 µM), inactives show at the top dose activity change, negative = inhibition, most hits filed as inhibitors. 350,000 compounds, 0.35% hits;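 also: plate controls were vehicle for no effect and reference inhibitor for full effect; nearly all actives have a fitted effect of over 55% in size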
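Measures dequenching upon AP-site incision of a 5'-TAMRA/3'-BHQ-2 THF-containing duplex, 50 nM; human APE1 0.75 nM after 15 min room-temperature exposure to compound; kinetic three-point read at one-minute spacing.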
L3MBTL1 inh – L3MBTL1 (human) inhibition | Q9Y468 | Potency, µM (series often up to 57.1 µM), inactives show at the top dose activity, negative = inhibition, most hits filed as inhibitors | AlphaScreen L3MBTL1–H3K9me1 peptide binding | 230,000 compounds, 0.66% hits; also: nearly all actives have a fitted effect of over 60% in size
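L3MBTL1 50 nM + b-AHA-H3(1-15)K9me1 75 nM, 30 min RT; compound added, 30 min RT; streptavidin donor/Ni-chelate acceptor beads 10 ug/mL each final, 30 min RT dark; AlphaScreen read.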
BLM inh – Bloom syndrome helicase (human) inhibition. 350,000 compounds, 0.2% hits. Potency, µM (doses to about 56.1 µM), without a hit: top-dose activity change, negative = inhibition, actives largely listed as inhibitors. P54132. recombinant BLM DNA unwinding, fluorescence dequenching;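 also: plate controls were vehicle for no effect and no enzyme for full effect; nearly all actives have a fitted effect of over 35% in size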
Target sequence (P54132 whole entry, looked up): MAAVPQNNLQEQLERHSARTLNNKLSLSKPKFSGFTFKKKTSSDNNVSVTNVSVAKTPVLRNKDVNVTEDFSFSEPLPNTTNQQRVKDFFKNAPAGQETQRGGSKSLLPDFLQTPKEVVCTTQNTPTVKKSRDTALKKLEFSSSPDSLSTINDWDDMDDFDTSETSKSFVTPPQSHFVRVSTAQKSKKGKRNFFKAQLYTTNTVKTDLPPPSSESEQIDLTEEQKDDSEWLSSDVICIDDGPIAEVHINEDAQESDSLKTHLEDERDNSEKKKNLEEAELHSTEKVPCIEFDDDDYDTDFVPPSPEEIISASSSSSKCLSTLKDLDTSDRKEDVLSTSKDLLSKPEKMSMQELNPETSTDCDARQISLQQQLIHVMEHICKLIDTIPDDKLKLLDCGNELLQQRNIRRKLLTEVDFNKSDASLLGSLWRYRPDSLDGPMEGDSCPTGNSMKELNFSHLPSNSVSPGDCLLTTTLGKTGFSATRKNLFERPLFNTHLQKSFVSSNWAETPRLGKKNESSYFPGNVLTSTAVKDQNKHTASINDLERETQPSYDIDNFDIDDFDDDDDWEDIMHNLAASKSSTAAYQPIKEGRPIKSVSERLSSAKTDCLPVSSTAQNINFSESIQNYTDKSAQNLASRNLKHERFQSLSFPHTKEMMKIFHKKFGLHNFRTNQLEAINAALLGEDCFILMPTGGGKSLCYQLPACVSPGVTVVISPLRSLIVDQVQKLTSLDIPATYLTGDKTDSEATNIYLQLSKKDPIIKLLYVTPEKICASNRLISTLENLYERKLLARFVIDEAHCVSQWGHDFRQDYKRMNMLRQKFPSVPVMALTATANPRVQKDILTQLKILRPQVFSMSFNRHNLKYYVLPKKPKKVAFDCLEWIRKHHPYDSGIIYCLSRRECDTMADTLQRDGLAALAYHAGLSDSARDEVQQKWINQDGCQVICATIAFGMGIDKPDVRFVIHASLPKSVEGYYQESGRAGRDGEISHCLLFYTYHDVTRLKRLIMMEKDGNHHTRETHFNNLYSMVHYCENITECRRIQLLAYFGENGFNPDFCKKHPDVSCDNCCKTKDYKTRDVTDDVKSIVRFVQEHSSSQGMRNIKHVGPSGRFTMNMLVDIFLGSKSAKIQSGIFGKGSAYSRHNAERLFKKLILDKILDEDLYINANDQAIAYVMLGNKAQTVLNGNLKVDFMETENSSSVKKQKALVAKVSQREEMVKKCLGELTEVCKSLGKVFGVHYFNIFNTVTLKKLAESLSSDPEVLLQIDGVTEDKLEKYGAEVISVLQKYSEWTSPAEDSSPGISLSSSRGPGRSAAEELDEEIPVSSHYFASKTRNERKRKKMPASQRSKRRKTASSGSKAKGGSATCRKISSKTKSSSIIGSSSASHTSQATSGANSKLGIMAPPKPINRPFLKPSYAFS
* = called active by the depositor; i = inactive; ? = inconclusive; . = not tested or not shown; ! = a repeat was not active; [ ] = dose if it differs, or a comment. Calls follow the shape of the dose curve; as a rule, active = well fitted curve in the direction sought with a large enough effect; inconclusive = small, poorly fitted or top-dose-only effect, or another doubt; inactive = no such curve, though single readings can be large; an effect the other way counts as inactive or inconclusive. Unless noted, % is scaled to controls: 0 for no effect and ±100 for the full control effect; potency is read from the fitted curve at half-maximal effect.

SMILES	WRN helicase inh	RECQ1 helicase	APE1 inh	L3MBTL1 inh	BLM inh
Cc1cc2c(n1-c1ccc(C(=O)O)cc1)CCCCC2	.	.	6µM*	.	-1%
O=C(N/N=C/C=C/c1ccco1)c1cnccn1	-30%	9%	3%	7.1µM*	-6%
CNc1cccccc1=S	-12%[11.6 µM]	?	?	4µM*	-2%
C[c-]1[c-](C)[c-](C)[c-](C)[c-]1C.[Fe].c1cc2nccc(N3CCCC3)[c-]2c1 (stereo unspecified)	-19%	6.3µM*!	2.8µM*!	.	?
N#C/C(=C\c1ccc(O)c(O)c1)C(=O)NCCCc1ccccc1	?	16µM*	5%	?	?
CN(C)c1cc2c(c(N(C)C)c1)C(=O)c1ccccc1C2=O	-17%	-2%	-6%	18µM*	-5%
COc1ccc(S(=O)(=O)NCCCC(=O)Nc2ccc(Sc3ccc(N)cc3)cc2)cc1	.	-5%	-3%	.	-7%
CN(C)c1ccc(C=NC(CO)C(O)c2ccc([N+](=O)[O-])cc2)cc1 (stereo unspecified)	2%	-9%	7%	.	-1%
O=C(CCN1C(=O)/C(=C/c2ccco2)SC1=S)Nc1ccc(O)cc1C(=O)O	32µM*	.	-5%	.	29%
COC(=O)c1c(NC(=O)CN2C(=O)NC3(CCC(C(C)(C)C)CC3)C2=O)sc2c1CCCCC2 (stereo unspecified)	-19%[57.1 µM]	-3%	4%	5%	-1%
C[C@@]12C=Cc3occc3C1CC[C@@]13C[C@@H](CCC12)[C@@](O)(CO)C3 (stereo partly specified)	.	-12%	-6%	.	-2%
O=S(=O)(/N=S1\CC=CCN1S(=O)(=O)c1ccccc1)c1ccccc1 (stereo unspecified)	8.9µM*	.	.	.	.
Oc1cc(-c2cccnc2)cc2cccnc12	.	.	-5%	7.9µM*	.
O=[N+]([O-])c1ccccc1NC(=S)N/N=C/c1ccc(O)c(O)c1	11µM*	?	?	?	-17%
O=C1C(=Cc2cn(-c3ccccc3)nc2-c2ccc(OCc3ccccc3F)cc2)SC(=S)N1CCS(=O)(=O)O	32µM*	.	.	.	.
O=C(N/N=C/c1ccco1)c1cnccn1	-6%	i	-3%	-3%	2%
C=CCSC1=N/C(=C\c2cc(OCC)c(OC(C)=O)c([N+](=O)[O-])c2)C(=O)S1	16%	-3%	?	1.4µM*	-4%
O=C1NC(=S)S/C1=C\c1coc2ccccc2c1=O	-22%	20µM*	6%	2%	-3%
Cc1[nH][nH]c(=O)c1C(c1ccc(-c2ccc(F)cc2)o1)c1c(C)[nH][nH]c1=O	11%	7%	-8%	?	-22%
O=C1/C(=C\c2ccc(O)c(O)c2)Oc2c1ccc(O[C@@H]1O[C@H](CO)[C@@H](O)[C@H](O)[C@H]1O)c2O	.	-11%	?	.	-7%
O=C1C2C3C=CC(C3)C2C(=O)N1CNc1ccc(O)cc1 (stereo unspecified)	.	?	?	?	25µM*
O=C(O)COc1cccc2c1CCC=C2CCO/N=C(\c1ccccc1)c1cccnc1	.	16%	10%	.	2%
CCN(C(=O)C(C)N1C(=O)/C(=C/c2ccco2)SC1=S)C1CCS(=O)(=O)C1 (stereo unspecified)	50µM*	.	-6%	.	-22%
COc1ccc(Cl)cc1C(=O)Nc1nnc2n1CCS2	.	.	.	.	-1%
O=C(O)c1cccc(-c2ccc(/C=C3/SC(=Nc4ccccc4)N(Cc4cccnc4)C3=O)o2)c1	?	.	7.5µM*	.	-17%
SMILES	WRN helicase inh	RECQ1 helicase	APE1 inh	L3MBTL1 inh	BLM inh
CCOC(=O)CSC1=NC(=O)/C(=C/c2ccc(OC)cc2)S1	50µM*	-1%	3%	2%	0%
N#C/C(=C\c1ccc(O)c(O)c1)C(=O)OCCc1cccs1	.	28µM*	-9%	.	-30%
O=C1C[C@@H](O)[C@@H](O)[C@H]2[C@@H]3C(=O)N(C[C@@H]4CCCO4)C(=O)[C@@H]3CC[C@H]12	.	-4%[11.5 µM]	-12%[12.4 µM]	.	1%[12.4 µM]
COc1ccc(-n2nc(C(=O)NCC(=O)NCC3CCCO3)c3ccccc3c2=O)c(OC)c1 (stereo unspecified)	4%	-3%	-1%	6%	-6%
CNC1=C(Cl)C(=O)c2ccncc2C1=O	.	-5%	?	.	18µM*
COc1cc(NS(=O)(=O)c2ccc([N+](=O)[O-])cc2)c2ncccc2c1	.	i	-5%	.	-6%
CC1=NN(c2ccc(Cl)cc2)C(=O)C1C(c1cccc(O)c1)c1c(C)[nH]n(-c2ccc(Cl)cc2)c1=O (stereo unspecified)	?	3%	-4%	-21%	-4%
Cc1c(Cl)sn(-c2ccc(Cl)cc2)c1=O	16µM*	29%	-9%	-5%	1%
O=Cc1ccc(O)c2ncccc12	9%[57.1 µM]	-1%	-4%	4µM*	3%
COc1ccc(Nc2ccnc3ccccc23)cc1	-6%	i	1%	10%	0%
COc1cc(C(=O)Oc2ccccc2/C=N/NC(=O)c2ccc(Cl)cc2)cc(OC)c1OC	-16%	22µM*	-10%	4%	-4%
O=C(CS(=O)Cc1ccco1)NCC=CCOc1cc(CN2CCCCC2)ccn1 (stereo unspecified)	.	.	.	.	-6%
COc1ccc(Cl)cc1NC(=O)CSc1nc(NS(=O)(=O)c2ccccc2)cc(=O)[nH]1	-5%[57.1 µM]	.	11%	.	-6%
O=C1C(Cl)=C(NCCN2CCOCC2)C(=O)c2ccccc21	-7%	.	-4%	.	-9%
CCc1ccc(-n2cccc2/C=C2/C(=N)N3C(=NC2=O)SN=C3S(C)(=O)=O)cc1	-12%[11.6 µM]	35µM*	?	?	?
COc1ccc(-c2cc(=O)c3ccc(F)cc3[nH]2)cc1	.	0%[81.1 µM]	-6%[120 µM]	.	1%[120 µM]
COc1ccc2c(c1)-c1c(ssc1=S)C(C)(C)N2C(=O)CSC1=NCCS1	-2%	-7%	-3%	?	-5%
